Test results as given in a collection of fitness landscapes (doi:10.1016/j.celrep.2020.107928).
Over roughly 81,000 sequences, “one-hybrid fitness for binding NBS DNA” has its median near -0.1; the highest 2% begin near 0.36. Only a selection was taken, and the highest values are over-represented in it overall.

B1: Caulobacter ParB omega fusion; a variant is named by its letters at X, in order, B8GW30 (parent)
chain: MESVVVGEPGMSEGRRGLGRGLSALLGEVDAAPAQAPGEQLGGSREAPIEILQRNPDQPRRTFREEDLEDLSNSIREKGVLQPILVRPSPDTAGEYQIVAGERAWRAAQRAGLKTVPIMVRELDDLAVLEIGIIENVQRADLNVLEEALSYKVLMEKFERTQENIAQTIGKSXSHVANXMRLLXLPDEVQSYLVSGELTAXHARAIAAAADPVALAKQIIEGGLSVRETEALARKAPNLSAGKSKGGRPPRVKDTDTQALESDLSSVLGLDVSIDHRGSTGTLTITYATLEQLDDLCNRLTRGI

Variants of: B1
Assay: one-hybrid fitness for binding NBS DNA (the Noc-binding site; scaled: cognate 1, non-cognate 0); higher = stronger binding
Settings: with NBS DNA site
How it was run: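 Pre- and post-selection plasmids were Illumina-sequenced, three replicate libraries were pooled, and any variant with under 10 reads was removed. The libraries were Caulobacter ParB with four specificity codons randomised, selected in E. coli USO through a HIS3 reporter whose site is 19 bp from the promoter. Cells grew 48 hours at 37°C on M9 without histidine, with 0.1 mM IPTG and 5 mM 3-AT. Fitness is the log change in variant-to-wild-type read ratio, rescaled against cognate and non-cognate.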

| Variant | one-hybrid fitness for binding NBS DNA |
| --- | --- |
| QCGQ | 0.24 |
| QRGS | 0.7 |
| QSGM | ≤ 0.2 |
| QCGM | ≤ 0.2 |
| QRGC | 0.402 |
| QRGM | 0.436 |
| QPGC | ≤ 0.2 |
| QRGQ | 0.435 |
| QRGP | 0.301 |
| QRGD | 0.293 |
| QCGC | 0.244 |
| QSGQ | ≤ 0.2 |
| VHHD | ≤ 0.2 |
| KQFT | ≤ 0.2 |
| IGSG | ≤ 0.2 |
| ERAV | ≤ 0.2 |
| LHVR | ≤ 0.2 |
| AGVC | ≤ 0.2 |
| QSQV | ≤ 0.2 |
| LPLC | ≤ 0.2 |
| DDTM | ≤ 0.2 |
| HYPY | ≤ 0.2 |
| IAHC | ≤ 0.2 |
| SVFR | ≤ 0.2 |

| Variant | one-hybrid fitness for binding NBS DNA |
| --- | --- |
| YVTV | ≤ 0.2 |
| PPVI | ≤ 0.2 |
| KLLL | ≤ 0.2 |
| QRPG | ≤ 0.2 |
| QRIT | 0.678 |
| QRIP | ≤ 0.2 |
| QRPT | 0.576 |
| QSIT | 0.353 |
| QCIT | 0.432 |
| QPIT | ≤ 0.2 |
| QAPT | 0.23 |
| RPKK | ≤ 0.2 |
| VPVE | ≤ 0.2 |
| TFHR | ≤ 0.2 |
| VTIG | ≤ 0.2 |
| DETM | ≤ 0.2 |
| LSSE | ≤ 0.2 |
| IPSD | ≤ 0.2 |
| QSDH | ≤ 0.2 |
| QIVS | ≤ 0.2 |
| QSVH | ≤ 0.2 |
| QSKS | 0.645 |
| QSKH | 0.587 |
| QPKS | ≤ 0.2 |

| Variant | one-hybrid fitness for binding NBS DNA |
| --- | --- |
| QIKN | 0.223 |
| QCKS | 0.711 |
| QIKS | 0.497 |
| QNKS | 0.355 |
| TVQG | ≤ 0.2 |
| DATH | ≤ 0.2 |
| YDTE | ≤ 0.2 |
| TATG | ≤ 0.2 |
| KRHE | ≤ 0.2 |
| MHPT | ≤ 0.2 |
| RINQ | ≤ 0.2 |
| QTAY | 0.306 |
| QTAR | 0.768 |
| QTAQ | 0.251 |
| QTFR | 0.584 |
| QTFG | ≤ 0.2 |
| QTFF | ≤ 0.2 |
| SPYR | ≤ 0.2 |
| SHAM | ≤ 0.2 |
| QYDA | ≤ 0.2 |
| QYRA | 0.558 |
| QYVA | ≤ 0.2 |
| QYNA | 0.269 |
| QYKA | 0.531 |

| Variant | one-hybrid fitness for binding NBS DNA |
| --- | --- |
| QYYA | 0.271 |
| QPFC | ≤ 0.2 |
| FPTR | ≤ 0.2 |
| KLDM | ≤ 0.2 |
| RSHY | ≤ 0.2 |
| RSSY | ≤ 0.2 |
| RRAY | 0.405 |
| RRSY | 0.393 |
| RPQY | ≤ 0.2 |
| RRQY | 0.525 |
| RCAY | ≤ 0.2 |
| RRFY | 0.314 |
| RCHY | 0.215 |
| RCQY | ≤ 0.2 |
| RRHY | 0.452 |
| RCSY | ≤ 0.2 |
| SRQM | ≤ 0.2 |
| LMKG | ≤ 0.2 |
| SMNN | ≤ 0.2 |
| YTVM | ≤ 0.2 |
| DLVK | ≤ 0.2 |
| HQPS | ≤ 0.2 |
| VMQT | ≤ 0.2 |
| SRLY | ≤ 0.2 |

| Variant | one-hybrid fitness for binding NBS DNA |
| --- | --- |
| RIDV | ≤ 0.2 |
| AWTG | ≤ 0.2 |
| PYAQ | ≤ 0.2 |
| HRAG | ≤ 0.2 |
| RNYQ | ≤ 0.2 |
| RRNY | 0.589 |
| RRYY | 0.349 |
| RRRY | 0.798 |
| RCRY | 0.363 |
| RCNY | 0.221 |
| RRDY | 0.306 |
| WRPY | ≤ 0.2 |
| LPLQ | ≤ 0.2 |
| QRVR | 0.839 |
| QWKR | 0.356 |
| QRKR | 1.08 |
| NRKR | 0.309 |
| YQNG | ≤ 0.2 |
| TVTR | ≤ 0.2 |
| LWNE | ≤ 0.2 |
| YAMR | ≤ 0.2 |
| YPHD | ≤ 0.2 |
| LNNS | ≤ 0.2 |
| RSGW | ≤ 0.2 |

| Variant | one-hybrid fitness for binding NBS DNA |
| --- | --- |
| YQIT | ≤ 0.2 |
| RFAL | ≤ 0.2 |
| AGTL | ≤ 0.2 |
| QHKH | 0.546 |
| QHKF | 0.297 |
| QHYQ | ≤ 0.2 |
| QHKD | ≤ 0.2 |
| QHKQ | 0.404 |
| QHKN | 0.427 |
| QHVQ | 0.283 |
| QHDH | ≤ 0.2 |
| QHKG | 0.345 |
| QHKP | 0.255 |
| QHKS | 0.655 |
| QHVN | ≤ 0.2 |
| KHEE | ≤ 0.2 |
| SFKI | ≤ 0.2 |
| QVDA | ≤ 0.2 |
| RIMY | ≤ 0.2 |
| HVLC | ≤ 0.2 |
| GDVT | ≤ 0.2 |
| GYMF | ≤ 0.2 |
| QQLD | ≤ 0.2 |
| NQRT | ≤ 0.2 |

| Variant | one-hybrid fitness for binding NBS DNA |
| --- | --- |
| QQLT | 0.45 |
| KQRT | 0.225 |
| QQET | 0.371 |
| QQWT | 0.44 |
| QQEI | ≤ 0.2 |
| QQWC | ≤ 0.2 |
| QQLN | ≤ 0.2 |
| QQES | 0.23 |
| QQRT | 0.8 |
| KQWT | ≤ 0.2 |
| FLTY | ≤ 0.2 |
| KTPC | ≤ 0.2 |
| PLQH | ≤ 0.2 |
| TATP | ≤ 0.2 |
| MRTF | ≤ 0.2 |
| QQYT | 0.473 |
| DQYT | ≤ 0.2 |
| QQQT | 0.449 |
| QQQM | ≤ 0.2 |
| QQGT | 0.475 |
| QQHM | ≤ 0.2 |
| QQHC | ≤ 0.2 |
| QQGD | ≤ 0.2 |
| QQGM | 0.202 |

| Variant | one-hybrid fitness for binding NBS DNA |
| --- | --- |
| QQQY | 0.247 |
| QQHT | 0.535 |
| SAFG | ≤ 0.2 |
| IKRQ | ≤ 0.2 |
| STKR | 0.254 |
| FDSL | ≤ 0.2 |
| VKGK | ≤ 0.2 |
| DTSI | ≤ 0.2 |
| QQST | 0.516 |
| QQCT | 0.528 |
| QQSP | ≤ 0.2 |
| QQSD | ≤ 0.2 |
| QQCS | 0.356 |
| QQCN | ≤ 0.2 |
| QYKE | 0.213 |
| QYVY | ≤ 0.2 |
| QYRY | 0.486 |
| QYGY | ≤ 0.2 |
| QYKY | 0.479 |
| QYLT | 0.383 |
| QYKN | 0.366 |
| QYKL | 0.246 |
| QYDY | ≤ 0.2 |
| QYLN | ≤ 0.2 |

| Variant | one-hybrid fitness for binding NBS DNA |
| --- | --- |
| QYLD | ≤ 0.2 |
| QYFY | ≤ 0.2 |
| VANF | ≤ 0.2 |
| NCLY | ≤ 0.2 |
| QFRV | ≤ 0.2 |
| SHNY | ≤ 0.2 |
| QQPF | ≤ 0.2 |
| TSAQ | ≤ 0.2 |
| HDDG | ≤ 0.2 |
| CDFR | ≤ 0.2 |
| SYFG | ≤ 0.2 |
| LSYG | ≤ 0.2 |
| QYKH | 0.569 |
| QYCG | ≤ 0.2 |
| QYKM | 0.369 |
| QYCY | ≤ 0.2 |
| QYKF | 0.229 |
| QYKG | 0.294 |
| QYCT | 0.419 |
| QYWY | ≤ 0.2 |
| QYWN | ≤ 0.2 |
| QYLM | ≤ 0.2 |
| QYWT | 0.378 |
| QYPM | ≤ 0.2 |

| Variant | one-hybrid fitness for binding NBS DNA |
| --- | --- |
| LVLD | ≤ 0.2 |
| GKTG | ≤ 0.2 |
| TVSI | ≤ 0.2 |
| MEAE | ≤ 0.2 |
| YPFW | ≤ 0.2 |
| SPYH | ≤ 0.2 |
| HDPT | ≤ 0.2 |
| NGHF | ≤ 0.2 |
| GEAN | ≤ 0.2 |
| SSSE | ≤ 0.2 |
| QYSS | 0.357 |
| QYPT | 0.255 |
| QYSH | ≤ 0.2 |
| QYKT | 0.722 |
| QYST | 0.413 |
| QYRK | 0.36 |
| QYKK | 0.398 |
| QYHQ | ≤ 0.2 |
| QYHT | 0.417 |
| QYHC | ≤ 0.2 |
| QYYK | ≤ 0.2 |
| QYVT | 0.363 |
| VTAR | ≤ 0.2 |
| SYLG | ≤ 0.2 |

| Variant | one-hybrid fitness for binding NBS DNA |
| --- | --- |
| HAQP | ≤ 0.2 |
| GPML | ≤ 0.2 |
| SDVP | ≤ 0.2 |
| IIPF | ≤ 0.2 |
| PDHK | ≤ 0.2 |
| MVPA | ≤ 0.2 |
| MAQR | ≤ 0.2 |
| QYKD | 0.212 |
| QYAS | 0.327 |
| QYYM | ≤ 0.2 |
| QYRT | 0.733 |
| QYAT | 0.427 |
| QYDM | ≤ 0.2 |
| QYIT | 0.355 |
| QYFT | 0.335 |
| QYKS | 0.643 |
| QYKP | 0.232 |
| QYYT | 0.352 |
| QYRM | 0.394 |
| SPCH | ≤ 0.2 |
| YMAS | ≤ 0.2 |
| ELYR | ≤ 0.2 |
| YQKG | ≤ 0.2 |
| QERT | ≤ 0.2 |

| Variant | one-hybrid fitness for binding NBS DNA |
| --- | --- |
| TNGI | ≤ 0.2 |
| RKAS | 0.597 |
| RKAD | ≤ 0.2 |
| RKAP | ≤ 0.2 |
| RKFN | ≤ 0.2 |
| RKFS | 0.435 |
| RKFP | ≤ 0.2 |
| EDSG | ≤ 0.2 |
| VTLK | ≤ 0.2 |
| ISMT | ≤ 0.2 |
| SRDR | ≤ 0.2 |
| QPRN | ≤ 0.2 |
| QSDN | ≤ 0.2 |
| QSRN | 0.374 |
| QSYN | ≤ 0.2 |
| QCRN | 0.482 |
| QCYN | ≤ 0.2 |
| KTCN | ≤ 0.2 |
| LIAD | ≤ 0.2 |
| LNLA | ≤ 0.2 |
| QQYI | ≤ 0.2 |
| QQKI | 0.399 |
| QQFI | ≤ 0.2 |
| QQVI | ≤ 0.2 |

| Variant | one-hybrid fitness for binding NBS DNA |
| --- | --- |
| QQRI | 0.383 |
| QQDI | ≤ 0.2 |
| ESLH | ≤ 0.2 |
| QAIS | ≤ 0.2 |
| QARS | 0.644 |
| QAYS | 0.305 |
| QAYH | ≤ 0.2 |
| QARN | 0.349 |
| QARH | 0.529 |
| TNFS | ≤ 0.2 |
| TAIV | ≤ 0.2 |
| LTFR | ≤ 0.2 |
| SLFT | ≤ 0.2 |
| ITST | ≤ 0.2 |
| SLTL | ≤ 0.2 |
| QRNF | 0.327 |
| QRNE | 0.276 |
| QRDS | 0.468 |
| QPDS | ≤ 0.2 |
| QRNS | 0.716 |
